Rows were chosen to be rich in hits. Some 2.3% of all compounds tested hit in one or more screens of this group.
PP1 counter = blocks human PP1-alpha phosphatase, a PP5 counter-screen | actives 0.9% (n = 320,000) | inhibition, % at 6.7 µM | purified PP1alpha, OMFP fluorescence | P62136 | AID 2235;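 active = inhibition above the mean inhibition of all tested compounds plus 3 SD, computed separately for each screening campaign, cut at about 15% in these data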
PP5 inh = PP5 (human) phosphatase inhibition | inhibition, % at 6.7 µM | actives 0.18% (n = 320,000) | P53041 | purified PP5c, OMFP substrate fluorescence;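 active = inhibition above the campaign's mean inhibition across all tested compounds plus 3 SD, cut at about 9.5% in these data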;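 also: 0% = DMSO only and 100% = 100 µM cantharidin control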
Target sequence (P53041 whole entry, looked up): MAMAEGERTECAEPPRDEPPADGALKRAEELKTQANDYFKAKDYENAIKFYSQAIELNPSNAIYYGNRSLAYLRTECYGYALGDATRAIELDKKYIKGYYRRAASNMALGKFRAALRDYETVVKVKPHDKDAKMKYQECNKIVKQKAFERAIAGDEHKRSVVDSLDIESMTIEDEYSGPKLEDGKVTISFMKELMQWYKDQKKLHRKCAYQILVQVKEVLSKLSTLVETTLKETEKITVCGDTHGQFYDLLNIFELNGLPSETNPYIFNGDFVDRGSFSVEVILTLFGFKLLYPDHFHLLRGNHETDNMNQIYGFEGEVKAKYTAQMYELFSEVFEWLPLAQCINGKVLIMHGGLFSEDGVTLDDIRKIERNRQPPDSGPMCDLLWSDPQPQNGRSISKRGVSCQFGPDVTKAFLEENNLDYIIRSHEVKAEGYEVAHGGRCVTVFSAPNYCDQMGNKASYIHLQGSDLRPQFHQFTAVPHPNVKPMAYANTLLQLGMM
MsrA act = activators of bovine methionine sulfoxide reductase A; purified bovine MsrA, absorbance read-out; activation, % at 10.6 µM; actives 0.3% (n = 360,000); in the data active = activation above about 7.5%;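 also: 0% = vehicle and 100% = reference activator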
MsrA inhibitor = bovine MsrA inhibition; AID 651718; actives 0.75% (n = 360,000); purified bovine MsrA, absorbance read-out; inhibition, % at 15.5 µM; in the data active = inhibition above about 4.5%;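 also: 0% = vehicle wells with enzyme and 100% = reference inhibitor wells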
EBNA-1 inh = blocks EBNA-1 binding to DNA; EBNA-1 DNA binding, fluorescence polarization; AID 1950; inhibition, % at 14.8 µM; actives 0.34% (n = 300,000); in the data active = inhibition above about 28%
ZTA counter = blocks Epstein-Barr virus ZTA, an EBNA-1 counter-screen | P03206 | ZTA-DNA binding, fluorescence polarization | inhibition, % at 11 µM | actives 0.15% (n = 320,000) | AID 2234; in the data active = inhibition above about 33%
PP1 confirm = confirmation of human PP1 phosphatase inhibitors. shares compounds with PP1 counter. purified PP1alpha, OMFP substrate fluorescence. inhibition, % at 6.7 µM. actives 52% (n = 1,900);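 active = mean PP1 inhibition above a set limit taken from the earlier primary screen, cut at about 15% in these data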
PP5 counter = PP5 phosphatase inhibition, counter-screen for PP1 inhibitors; shares compounds with PP1 counter; purified PP5c, OMFP fluorescence; inhibition, % at 6.7 µM; actives 4% (n = 1,900);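 active = mean PP5 inhibition over triplicate wells above about 9.5% taken from the earlier PP1 screen, limit read from the data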
Active calls of the source: *; . = no result given; ! = not confirmed by another sample.

SMILES	PP1 counter	PP5 inh	MsrA act	MsrA inhibitor	EBNA-1 inh	ZTA counter	PP1 confirm	PP5 counter
O=C(c1cc(-c2ccco2)on1)N1CCN(C(c2ccccc2)c2ccccc2)CC1	19.4*	2.7	1.9	0.5	2.8	3.0	6.9	-1.1
COc1ccc(N2CC(C(=O)Nc3nnc(SCC(=O)Nc4ccc(NC(C)=O)cc4)s3)CC2=O)cc1 (configuration not stated)	.	.	-6.5	-0.5	.	.	.	.
Cc1ccc(C(=O)N/C(=C/c2ccc(-c3cc(C(F)(F)F)ccc3Cl)o2)C(=O)NCc2cccnc2)cc1	21.7*	2.7	-7.8	1.6	-6.3	17.6	12.6	3.4
O=C(O)c1ccc(Nc2nc3ccc(Cl)cc3[nH]2)cc1	3.6	2.1	-5.0	-0.7	-2.1	-1.2	.	.
O=C(NC1CCN(Cc2ccccc2)CC1)C1CCN(S(=O)(=O)c2cccc([N+](=O)[O-])c2)CC1	1.1	-0.6	-10.0	.	-8.3	-3.6	.	.
CC(=O)c1ccccn1	-2.8	4.2	-1.5	0.1	-10.6	10.2	.	.
Cc1ccc(C(=O)NNC(=O)C2CCN(c3nccc(C)n3)CC2)cc1	-3.1	0.0	-3.5	-0.9	5.1	-2.1	.	.
CCCn1nc(C(=O)Oc2ccc3c(C)cc(=O)oc3c2)c2ccccc2c1=O	-0.9	1.7	-2.5	-0.1	1.6	-11.0	.	.
COc1ccc(Nc2nccc(-c3ccc(C#N)cc3)n2)cc1	20.1*	-5.8	-2.6	-0.6	-0.2	-10.5	5.9	-3.0
O=C(N/N=C/c1cc2ccccc2nc1Cl)/C(=C/c1cccs1)NC(=O)c1ccccc1	17.9*	0.5	-4.7	3.0	-3.5	-3.5	6.9	-1.4
Cc1ccc(NC(=O)COc2cccc(/C=C3\SC(=S)N(CCC(=O)O)C3=O)c2)cc1Cl	39.0*	1.3	-5.1	3.2	10.9	25.4	14.2	3.9
CCN1C(=O)[C@H]2[C@@H](c3ccc(OC)cc3)N[C@]3(CCCN(Cc4ccc(OC)cc4)C3=O)[C@H]2C1=O	.	.	-2.9	0.9	.	.	.	.
CCN(Cc1ccccc1)S(=O)(=O)c1ccc(C(=O)N(CCCN(C)C)c2nc3c(C)c(C)ccc3s2)cc1	18.6*	5.2	-7.5	-1.0	1.1	5.6	-3.1	3.4
CC(C)c1ccc(/C=C2\SC(=O)N(CC(=O)NC3C=CS(=O)(=O)C3)C2=O)cc1 (configuration not stated)	28.4*	2.5	-5.0	2.6	-0.9	2.4	32.5*	-3.1
CC1=NN(c2ccc(C(=O)O)cc2)C(=O)/C1=C\c1ccc(OC(=O)c2cccs2)cc1	29.2*	1.7	-4.2	0.7	3.4	1.0	17.6*	-1.5
COc1ccc(Oc2cn[nH]c2-c2ccc(O)cc2O)cc1	-1.5	2.7	-6.7	0.1	13.3	6.5	.	.
Clc1ccc(N=c2ssnc2Cl)cc1	19.3*	0.5	-1.9	1.6	-0.5	5.0	1.1	-1.5
C#CCOCCOCCOCCNc1nc(N2CCN(C(=O)CCCCCCCCCCNC(=O)[C@H](CO)n3cc(CCCSC)nn3)CC2)nc(N2CCN(C(=O)CCCCCCCCCCNC(=O)[C@H](CO)n3cc(CCCSC)nn3)CC2)n1	30.4*	2.3	0.1	-0.2	-0.6	-15.8	21.9*	3.9
CCOc1cc(S(=O)(=O)NCc2ccc3c(c2)OCO3)c(C)cc1C	1.3	6.0	-1.9	-0.9	-0.5	7.4	.	.
Cc1cc2c(c(=O)o1)[C@@]1(C(=O)N(C)c3c(Br)cccc31)C1=C(CCCC1=O)O2	.	.	.	0.1	.	.	.	.
COc1ccc(COC(=O)c2ccc(Br)c(S(=O)(=O)N3CCOCC3)c2)cc1F	3.0	6.2	-1.6	1.7	-11.0	-9.0	.	.
CCOC(=O)c1sc(N2C(=O)C(O)=C(C(=O)c3ccco3)C2c2ccc(C)o2)nc1C (configuration not stated)	23.0*	3.0	-6.0	1.1	16.2	2.9	23.2*	1.7
O=S1(=O)N[C@H](Cc2ccccc2)COc2cc(N3CCSCC3)ccc21	.	.	-3.6	0.3	.	.	.	.
COC(=O)c1sc(N2C(=O)C(O)=C(C(=O)c3ccc(C)o3)C2c2ccc([N+](=O)[O-])cc2)nc1C (configuration not stated)	43.2*	1.5	-4.3	2.8	0.2	2.5	29.4*	-1.1
Cc1ccccc1-n1c(SCC(=O)N/N=C/c2c(C)nn(-c3ccccc3)c2C)nc2ccccc2c1=O	18.5*	3.2	0.1	0.7	11.7	4.6	9.3	2.7
SMILES	PP1 counter	PP5 inh	MsrA act	MsrA inhibitor	EBNA-1 inh	ZTA counter	PP1 confirm	PP5 counter
O=C(CCN(NC(=O)c1ccccc1)C1=NS(=O)(=O)c2ccccc21)NC1CCCCC1	0.7	-5.3	-4.3	1.2	-4.3	-32.1	.	.
CCN1C(=O)/C(=C2/Sc3ccccc3N2CC)S/C1=N\c1ncn[nH]1	3.3	-0.4	-1.7	0.6	-0.6	11.1	.	.
O=C(c1cc(-c2ccc(Br)cc2)nc2ccccc12)N1CCC1	19.8*	-0.1	-4.2	2.0	-1.8	11.0	-22.9	-3.6
CCOC(=O)CSC1=NC(=O)/C(=C/c2ccc(Br)cc2)S1	-4.8	-0.6	-4.0	3.3	1.9	3.3	.	.
O=C(NCCc1ccc(Cl)cc1)C1CCCN1C(=O)Nc1ccccc1 (configuration not stated)	2.5	1.9	-3.0	-0.5	6.3	16.6	.	.
CCN(CC)c1ccc(/C=N/NC(=O)c2cccc(S(=O)(=O)N3CCOCC3)c2)c(O)c1	14.0	2.4	-3.4	4.0	-0.2	-3.0	.	.
CC(C)Nc1ncnc2c1ncn2[C@H]1CN(Cc2ccco2)C[C@@H](CO)O1	.	.	-0.4	-0.5	.	.	.	.
COc1cc(/C=N\NC(=O)CNC(=O)C2COc3ccccc3O2)ccc1O (configuration not stated)	-1.6	-1.2	-6.8	-0.1	-3.7	-4.5	.	.
CCc1ccc(NC(=O)Cn2ncc3c4ccccc4n(C)c3c2=O)cc1	23.6*	-2.8	-13.3	-1.1	1.7	11.4	22.3*	-5.4
CCOC(=O)C1=CCC(c2ccccc2)N(S(C)(=O)=O)C1 (configuration not stated)	.	.	.	-0.5	.	.	.	.
COC(=O)c1sc(N)c(C(=O)OC)c1COC(=O)C1CC(=O)N(Cc2ccco2)C1 (configuration not stated)	17.9*	2.0	-1.1	0.9	13.1	-12.1	-2.8	-2.2
CCCOc1ccc(N)cc1N	15.8*	11.4*	-2.7	1.1	-3.2	-7.3	-2.7	23.5*
CCOc1ccc(-n2c(O)c(/C=N/NC(=O)C3COc4ccccc4O3)c3ccccc3c2=O)cc1 (configuration not stated)	23.5*	1.3	-3.5	4.0	9.7	13.7	28.2*	-6.0
